The text below walks through data of PubChem BioAssay (Tox21).

SMILES strings stand for the structures. Values without a mark were called inactive. Where a call stands in place of a potency, no number is given. The source made the active and inactive calls. The call rests on the fitted dose curve.

The assay deals with Gonadotropin-releasing hormone receptor (Homo sapiens) (UniProt P30968). In words: Human gonadotropin-releasing hormone receptor (GnRHR) small molecule agonists, calcium flux assay in GnRHR-HEK293 cells (AID 1920063). Further: nearly all actives have a fitted effect of over 35% in size. A digest of the protocol: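 Agonist activity was measured as intracellular calcium flux in HEK293 cells engineered to stably express human GnRHR. After dye loading for 1 hour at 37 C, compounds in DMSO were added and fluorescence was followed for 3 minutes.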
Chain of Gonadotropin-releasing hormone receptor (Homo sapiens) (P30968 whole entry, looked up): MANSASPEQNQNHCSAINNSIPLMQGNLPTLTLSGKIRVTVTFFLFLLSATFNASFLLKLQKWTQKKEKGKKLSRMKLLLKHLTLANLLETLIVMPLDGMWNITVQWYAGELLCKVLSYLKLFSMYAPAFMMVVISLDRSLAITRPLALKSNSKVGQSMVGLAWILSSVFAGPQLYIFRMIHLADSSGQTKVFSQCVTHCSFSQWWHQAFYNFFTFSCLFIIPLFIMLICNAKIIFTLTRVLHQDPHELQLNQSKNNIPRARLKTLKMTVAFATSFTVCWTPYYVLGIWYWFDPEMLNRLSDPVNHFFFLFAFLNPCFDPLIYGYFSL

For `CCCCCCCCCCCCN1CCOCC1`, the Potency result is “inactive”.
In the case of `C[C@H]1O[C@H](O[C@H]2[C@H](O)[C@@H](O)[C@@H](O[C@H]3[C@H](O)[C@@H](O)[C@H](O)O[C@@H]3CO)O[C@@H]2CO)[C@H](O)[C@@H](O)[C@@H]1N[C@H]1C=C(CO)[C@@H](O)[C@H](O)[C@H]1O`, the Potency entry was “inactive”.
In the case of `CCN(CC)c1ccc(N)cc1`, the Potency entry is “inactive”.
Regarding `NS(=O)(=O)c1cc(C2(O)NC(=O)c3ccccc32)ccc1Cl` (stereo not drawn), the Potency result was “inactive”.
As to `CNC(=O)c1cc(Oc2ccc(NC(=O)Nc3ccc(Cl)c(C(F)(F)F)c3)cc2)ccn1`, the Potency entry is “inactive”.
In the case of `Nc1ccc(S(=O)(=O)Nc2ccnn2-c2ccccc2)cc1`, the activity change was -0.562% [at 11.8 µM, hits give high values].
For the compound `COC(=O)CS`, the Potency entry is “inactive”.
As to `CCCCOC(=O)[C@@H](C)Oc1ccc(Oc2ccc(C(F)(F)F)cn2)cc1`, the Potency result was “inactive”.
Take `Nc1ncnc2c1ncn2[C@@H]1O[C@H](CO)[C@@H](O)[C@H]1O`: the Potency result was “inactive”.
Take `O=C1c2cccc(O)c2C(=O)c2c(O)cc(CO)cc21`: the Potency entry was “inactive”.
Consider `Cc1cccc(C(=O)O)c1[N+](=O)[O-]`, for which the Potency result is “inactive”.
For `CC(=O)NO`, the Potency entry was “inactive”.
With `CCN(CC)CCc1nc(-c2ccccc2)no1`, the Potency result is “inactive”.
`OCCN1C[C@H](O)[C@@H](O)[C@H](O)[C@H]1CO`: the Potency result was “inactive”.
The same measure, in the same setting: the same measure for `O=C(Nc1ccccc1)c1cc([N+](=O)[O-])ccc1Cl`: “inactive”; for `CC(=O)OC(C)(C)Cc1ccccc1`: “inactive”; for `O=C(CCCl)NCc1ccccc1`: “inactive”.
With `Nc1ccc(C(=O)OCCCOC(=O)c2ccc(N)cc2)cc1`, the Potency entry was “inactive”.
On to `COCCOC(=O)C1=C(C)NC(C)=C(C(=O)OC/C=C/c2ccccc2)C1c1cccc([N+](=O)[O-])c1` (stereo not drawn), for which the Potency result is “inactive”.
`C[N+](C)(C)CCOC(=O)CCC(=O)OCC[N+](C)(C)C`: the Potency result was “inactive”.
The same measure, in the same setting: under `COC(=O)CCc1ccc(OCC(O)CNC(C)C)cc1` (stereo not drawn) stands “inactive”; under `O=C(Nc1ccc([N+](=O)[O-])cc1)Nc1ccc([N+](=O)[O-])cc1`, “inactive”.
Turning to `CCCCCCCCCCCCCCCCCCO`, the Potency entry is “inactive”.
For `FC(F)(F)C(F)(F)C(F)(F)C(F)(F)C(F)(F)C(F)(F)C(F)(F)C(F)(F)Br`, the Potency entry is “inactive”.
As for `C=CC(=O)OCCOCCOC(=O)C=C`, the Potency entry was “inactive”.
As for `C[C@@]12C(=O)OC(=O)[C@]1(C)C1CCC2O1`, the Potency entry is “inactive”.
Consider `C#CC(C)N(C)C(=O)Nc1ccc(Cl)cc1` (stereo not drawn), for which the Potency entry was “inactive”.
Same read-out and setting: under `O=C(COCCOCCOCC(=O)Nc1c(I)cc(I)c(C(=O)O)c1I)Nc1c(I)cc(I)c(C(=O)O)c1I` stands “inactive”; under `O=C(O)/C=C/c1ccc(/C=C/C(=O)O)cc1`, “inactive”; under `N#Cc1ccc(C(=O)O)cc1`, “inactive”.
On the same count and under the same terms, the same measure for `O=c1[nH]cnc2nc[nH]c12`: “inactive”.
On to `O=S(=O)(c1ccccc1)c1ccc(Cl)cc1`, for which the Potency result was “inactive”.
On to `C1=CCC(c2ccccc2)CC1` (stereo not drawn), for which the Potency result was “inactive”.
